Compound activity from PubChem.
Shn3 inh set2 = reduction of Shn3 3'UTR firefly luciferase signal, primary screen, Schnurri-3 inhibitor project, cell-based, Clone20 osteoblasts, set 2; Clone20 osteoblast Shn3 3'UTR firefly luciferase, 24 h; inhibition, % at 12.5 µM; actives 0.52% (n = 360,000); AID 588674, 2011;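 active = mean inhibition of at least 75% with every replicate also reaching 75%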
CF NFkB block = inhibitors of PAF-induced NF-kB signaling, primary screen, cell-based, GFP fluorescence, uHTS | KKLEB NF-kB-GFP reporter, GFP fluorescence overnight | inhibition, % at 5 µM | actives 0.86% (n = 360,000);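 active = at least 50% inhibition at 5 µM, scaled per plate between neutral and stimulator controls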;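 also: PAF is a Pseudomonas aeruginosa culture filtrate used as stimulus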
KKLEB cytotox = cytotoxicity in KKLEB CF airway cells, primary screen, cytotoxicity control for CF NF-kB inhibitor project, cell-based, uHTS, fluorescence assay plates | KKLEB CF airway cells viability, ATPlite luminescence, overnight; stronger effect = lower value; cells stimulated with P. aeruginosa culture filtrate | activity change (cytotoxicity), % at 5 µM | actives 0.36% (n = 360,000) | AID 602141, 2011;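 active = corrected activity change at or below -50% at 5 µM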
Peg3 prom inh = Peg3 promoter-driven luciferase inhibitors, primary screen, cell-based, HeLa, luciferase luminescence. HeLa PEG-Prom luciferase reporter, overnight. inhibition, % at 20 µM. actives 1.7% (n = 360,000);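 active = inhibition of at least 50% at 20 µM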
HIF-2a block = HIF-2a reporter inhibitors, primary screen, luminescence, 786-0 RCC cells. 786-0 RCC cells HIF-2a reporter, luciferase luminescence, overnight. inhibition, % at 18.8 µM. actives 0.72% (n = 360,000). AID 624352, 2012;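 active = inhibition of the luminescence signal of 40% or more relative to plate controls, in a single-dose primary screen at 18.75 µM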
EBV LMP1 NFkB = EBV LMP1-driven NF-kappaB luciferase reporter inhibitors, primary screen, cell-based, luminescence, single point; LMP1-induced NF-kappaB luciferase reporter cells; inhibition, % at 12.5 µM; actives 0.69% (n = 350,000); AID 504558, 2011; in the data active = inhibition above about 41%
Of the large screens only hits and unclear results are named; the others gave an inactive call; ! = a repeat was not active. Rows were chosen to be rich in hits. Some 2.9% of all compounds tested hit in one or more screens of this group.

O=C(NCc1nnc(SCC(=O)N2CCCCCC2)o1)c1ccccc1F	none
COc1cc(OC)c(OC)cc1/C=N/Nc1ncnc2c1[nH]c1ccccc12	Peg3 prom inh 89
Cc1cccc(C)c1NC(=O)CN(C)C(=O)c1cc(S(=O)(=O)N(C)C)ccc1N1CCCC1	Shn3 inh set2 87
COc1ccc(-c2ccc3[nH]c4c(c3c2)CCN2C(=O)[C@@H]([C@H](C)O)[C@@H](N(C)C(=O)Nc3ccc(F)cc3)C[C@@H]42)cc1	Peg3 prom inh 95
COC(=O)c1ccc(CSc2nc3c(c(=O)n2-c2ccc(C)cc2)SCC3)o1	EBV LMP1 NFkB 70
Cc1cccc(N2CCN(C(=S)Nc3ccc4nc(N5CCN(C)CC5)cc(C)c4c3)CC2C)c1 (centres undefined)	Peg3 prom inh 76
COc1ccc(CNn2c(-c3cccs3)nc3ccccc3c2=O)cc1OC	Peg3 prom inh 53
COc1ccc(C(CCNCc2ccc(F)cc2)c2ccc(F)cc2)cc1 (centres undefined)	Peg3 prom inh 80
CN(C)S(=O)(=O)c1cccc(NC(=O)c2cccc(S(=O)(=O)N3CCc4ccccc43)c2)c1	Shn3 inh set2 92
CC(=O)Nc1ccc(/C=N/N2CCCCC2)cc1	none
COC(=O)CSC1=C(C#N)C(=O)NC(c2ccccc2)S1 (centres undefined)	Peg3 prom inh 84
O=C(CSc1ccc2ccccc2n1)Nc1ccc(N2CCOCC2)cc1	none
Cc1ccc(S(=O)(=O)Nc2ccccc2O)cc1	none (no result: Shn3 inh set2, CF NFkB block, KKLEB cytotox, Peg3 prom inh, EBV LMP1 NFkB)
Cc1ccc(/C=C/C(=O)c2c(C)cc(C)[nH]c2=O)cc1	none
COc1ccc(C(=O)CN2CCN(CCN3C(=O)c4cccc5cccc(c45)C3=O)CC2)cc1	none
CC1(C)CC2(C)OC2C2(C1)N=NC(=Nc1ccccc1)O2 (centres undefined)	Peg3 prom inh 73 (no result: EBV LMP1 NFkB)
CCOc1cc(N2CCOCC2)c(OCC)cc1NC(=O)COC(=O)[C@@H]1CCCN1S(=O)(=O)c1ccccc1F	none
COc1ccc(CC(N)c2csc(NC(=O)c3cc(C(C)(C)C)nn3Cc3ccccc3)n2)cc1 (centres undefined)	Shn3 inh set2 94, CF NFkB block 58, KKLEB cytotox -52, Peg3 prom inh 100 (no result: EBV LMP1 NFkB)
COC1=C(C)C(=O)C2=C(C1=O)C1C3CC4=C(C(=O)C(OC)=C(C)C4=O)C(CNC(=O)C(C)=O)N3C(C#N)C(C2)N1C (centres undefined)	Shn3 inh set2 94, CF NFkB block 81, Peg3 prom inh 101, HIF-2a block 78, EBV LMP1 NFkB 77
CC/C(=C(\c1ccccc1)c1ccc(OCCN(C)C)cc1)c1ccccc1	Peg3 prom inh 71
Cc1ccc(-c2csc(NC(=O)CSc3nc4ccccc4c(=O)n3CCCN(C)C)n2)cc1	Peg3 prom inh 69.7
Cc1ccc(S(=O)(=O)N2CCOCC2)cc1C(=O)NC1CCCC1	none
CC1(C)CC(=O)C=C(NCCN2CCN(C(=S)Nc3ccccc3)CC2)C1	EBV LMP1 NFkB 70
Cc1cccc(-c2n[nH]c(=S)n2/N=C/c2ccc(C)o2)c1	none
Cc1cccc(S(=O)(=O)N2CCCc3ccccc32)c1	EBV LMP1 NFkB 48
COc1ccc(NC(=O)COc2coc(CN3CCN(c4ccccc4)CC3)cc2=O)cc1	none
ClCc1nnc(-c2cc3c(s2)CCCC3)o1	Peg3 prom inh 108
Nc1nc(N)nc(-c2ccccc2O)n1	none
CC(=O)N1CCN(C(=O)CCCNC(=O)c2ccc(Cl)cc2)CC1	none
C[C@@H]1CN([C@H](C)CO)C(=O)c2c(c3ccccc3n2C)-c2ccccc2CO[C@H]1CN(C)Cc1cccc(C(=O)O)c1	none
O=C1/C(=C/c2ccncc2)SC(=S)N1C1CCS(=O)(=O)C1 (centres undefined)	CF NFkB block 65, HIF-2a block 41
CN(Cc1ccccc1)C(=O)c1cccc(NC(=O)Cc2ccc([N+](=O)[O-])cc2)c1	Shn3 inh set2 88
CCCCCc1ccc(OCCOCCn2c[n+](C)c3ccccc32)c(CCCCC)c1	Shn3 inh set2 93, Peg3 prom inh 105
C=CCNc1nc(N)c([N+](=O)[O-])c(Nc2ccccc2OC)n1	none
O=C(CS(=O)c1ccc(C(F)(F)F)cc1[N+](=O)[O-])Oc1ccccc1 (centres undefined)	CF NFkB block 57, Peg3 prom inh 80
OC(c1cccc(CN2CCCCC2)c1)c1ncc(-c2cccc(C(F)(F)F)c2)[nH]1 (centres undefined)	none (no result: EBV LMP1 NFkB)
COc1ccc(S(=O)(=O)N2CCC(C(=O)NC3CC3)CC2)cc1OC	EBV LMP1 NFkB 67.3
O=[N+]([O-])c1cc(-c2nnc(Nc3ccccc3)c3ccccc23)ccc1N1CCOCC1	none
O=C1OCCC1Sc1nnc(-c2ccco2)o1 (centres undefined)	none (no result: Shn3 inh set2)
COc1ccccc1NC(=O)c1c(Nc2ccccc2C)sc(C(=O)Nc2cccc(Cl)c2)c1N	EBV LMP1 NFkB 43
O=C(CCN=C1NS(=O)(=O)c2ccccc21)NCc1ccccc1F	none
Cc1cc(SCc2cccc(C(F)(F)F)c2)nc(=O)[nH]1	none
NC(Cc1ccc(Cl)cc1)c1csc(NC(=O)Nc2ccccc2-c2ccccc2)n1 (centres undefined)	Peg3 prom inh 90 (no result: EBV LMP1 NFkB)
CCCCOCCCNc1ncnc2c1[nH]c1ccccc12	Shn3 inh set2 83
CCSc1nnc(C)c(=O)n1COC(=O)c1ccc(S(=O)(=O)N2CCCC2)cc1	none
COC(=O)C1=C(C)N(Cc2ccccc2)C(=NCc2ccccc2)N[C@H]1c1cccc(F)c1	Peg3 prom inh 101
COc1cc(-c2ccc3sc(-c4ccsc4)c(C#CCO)c3c2)cc(OC)c1OC	Peg3 prom inh 56
COc1cnc(SCc2c(Cl)cccc2Cl)nc1Cl	none
COc1ccccc1N(CC(=O)NCCSCc1ccccc1)S(C)(=O)=O	none
O=C(Nc1ccn(Cc2ccccc2F)n1)c1ccc(COc2ccc(Br)cc2)cc1	KKLEB cytotox -64
O=C(N/N=C/c1ccccn1)c1cc(C2CC2)nc2ccccc12	none
CCC(=O)Nc1ccc(C(=O)CSc2nc(N)cc(N)n2)cc1	none
C=C1C(=O)C=C2CN(C(=O)c3ccccc3)[C@@](Cc3ccc(F)cc3)(C(=O)OC)[C@@H]12	Shn3 inh set2 95, CF NFkB block 75, KKLEB cytotox -91, Peg3 prom inh 99, HIF-2a block 97, EBV LMP1 NFkB 94
O=C(OCc1ccccc1)N1CCC2CC1c1ccc(N3CCN(Cc4ccc5c(c4)OCO5)CC3)cc12 (centres undefined)	none (no result: EBV LMP1 NFkB)
CC(C)C[C@H]1CNC(=S)N1CC1CCCN1C[C@H](Cc1ccccc1)N1C[C@H](Cc2ccc(O)cc2)N(CC2CCCCCC2)C1=S (some centres undefined)	Peg3 prom inh 66
